cytoskel mod: cytoskeleton assembly modification; HUVEC TNFa F-actin phalloidin imaging, high content; inhibition, % at 2 µM; 91,000 tested, 0.18% active;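 active means inhibition above the batch mean plus 3 SD and confirmed as a hit by visual image inspection, cut at about 30% in these data, passing the limit was not always enough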
TNFa cytotox: HUVEC cytotoxicity counter-screen, TNF alpha stimulated; 93,000 tested, 0.17% active; HUVEC TNFalpha-stimulated, Hoechst cell count, imaging; cell count reduction, % at 2 µM;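 active means cell count reduction exceeding the screen mean by over 5 SD, scaled to untreated wells per plate, cut at about 78% in these data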;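 further: cells counted after 24 h of TNF alpha exposure following the 1 h pretreatment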
E-sel TNF inh: TNF alpha driven E-selectin expression inhibition | HUVEC TNFa-induced E-selectin immunofluorescence, high content | inhibition, % at 2 µM | 120,000 tested, 0.71% active;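 active means inhibition above the batch mean plus 3 SD, and confirmed as a hit on visual image review, cut at about 43% in these data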;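 further: 0% = TNF-stimulated DMSO wells and 100% = unstimulated control wells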
VCAM1 TNFa inh: reduces TNF alpha induced VCAM1 expression in HUVEC. HUVEC TNFa-induced VCAM-1 immunofluorescence, high-content imaging. inhibition, % at 2 µM. 95,000 tested, 0.48% active. AID 802;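 active means inhibition above the batch mean plus 3 SD, with images confirmed as a hit by eye, cut at about 37% in these data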;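 further: 0% = TNF-stimulated DMSO wells and 100% = unstimulated control wells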
* marks the source's active call; other numbers are inactive results; u = inconclusive; x = no result shown. This is a sample that favours compounds with a hit; in the whole collection about 1.2% have one here.

SMILES	cytoskel mod	TNFa cytotox	E-sel TNF inh	VCAM1 TNFa inh
Cn1c(CCNC(=O)c2ccco2)nc2cc(NC(=O)C3CCCCC3)ccc21	1.8	0.0	-31.5	-3.0
COc1ccc(C(c2nnnn2Cc2ccccc2)N2CCN(c3nc4ccccc4s3)CC2)cc1 (stereo unspecified)	x	x	68.9*	x
CCCCNC(=O)C1CCCN(S(=O)(=O)c2ccc(-n3cnnn3)cc2)C1 (stereo unspecified)	-22.0	-10.9	3.6	-6.0
Cc1ccc(O)c(NC(=S)NC(=O)c2ccc(-c3ccc(Cl)cc3)o2)c1	9.4	-10.0	55.5*	5.0
Cc1nc(NC(=O)c2ccccc2[N+](=O)[O-])sc1C(=O)N(C)C	x	x	13.2	x
COC(=O)c1cnc(SCc2ccc(C)cc2)n1C	x	x	69.0*	x
c1cncc(-c2nnc(-c3ccco3)o2)c1	-3.3	7.1	-1.0	1.0
CCOC(=O)c1ccc(NC(=O)Nc2ccc3c(c2)OCCO3)cc1	28.3	-24.7	-14.4	-7.8
Cc1ccc(C(C)n2cc(C(=O)NCCN3CCN(C)CC3)nn2)cc1 (stereo unspecified)	5.9	4.0	71.2*	7.0
Cc1ccc(NC(=O)COc2ccc(C(=O)NCCc3ccccc3)cc2)cc1	-13.8	1.0	-30.3	22.0
O=C(C1CCN(S(=O)(=O)N2CCOCC2)CC1)N1CCN(Cc2ccc3c(c2)OCO3)CC1	-35.8	-7.5	15.4	2.5
Cc1cc(C)nc(NC(=O)c2ccc(Cl)cc2)n1	x	x	6.5	x
N#Cc1ccc(-n2c(-c3ccccc3)nnc2-c2ccccc2)cc1C#N	13.2	-36.6	15.3	-53.8
Cc1nnc(SCC(=O)NC2CCCc3ccccc32)n1-c1ccccc1 (stereo unspecified)	x	x	-5.3	x
COc1ccc2[nH]c(=O)c(CN(C(=O)c3ccncc3)C(C)C)cc2c1	48.4*	-77.1	4.4	95.4*
O=C1CC(Nc2ccc(N3CCOCC3)cc2)C(=O)N1Cc1ccccc1 (stereo unspecified)	-9.3	-0.7	-44.6	11.0
CCN1CCN(Cc2c(C)[nH]c3ccc(C(=O)OC)cc3c2=O)CC1	8.1	-26.4	-15.2	96.0*
N#Cc1cccc(-n2c(-c3ccccc3)nnc2-c2ccccc2)c1C#N	-2.9	-10.1	100.0*	-1.3
CCN(CC(=O)NC1CCCCC1)S(=O)(=O)c1ccc(Cl)cc1	8.2	13.4	-4.7	13.6
CCCCN(C)C(=O)C1CCN(Cc2ccc(OCc3ccccc3)cc2)CC1	-7.3	-7.1	-11.3	-15.9
Cc1cc(NC(=O)CSc2nc3ccccc3c(=O)n2C2CCCC2)no1	13.7	45.7	-1.5	67.7*
COc1ccc(S(=O)(=O)n2ccc(-c3ccc(OCCN(C)c4ccccn4)cc3)n2)cc1	66.2*	-15.9	28.9	-0.1
CCOc1ccc(C2C(C#N)=C(C)NC3=C2C(=O)c2ccccc23)cc1 (stereo unspecified)	1.5	0.9	9.7	3.5
CC(C)Cc1nnc(NS(C)(=O)=O)s1	15.9	2.1	52.4*	-3.1
Cc1cc(/C=C2\SC(=Nc3ccc(F)cc3)NC2=O)c(C)n1-c1ccc(S(N)(=O)=O)cc1	31.4*	15.9	4.0	40.6
SMILES	cytoskel mod	TNFa cytotox	E-sel TNF inh	VCAM1 TNFa inh
Cc1cc(NC(=O)c2nn3cccnc3c2Cl)no1	-1.9	-7.8	x	4.4
Cc1cc(C)nc(SCC(=O)N/N=C/c2cc(C)n(-c3ccccc3C)c2C)n1	x	x	-5.2	x
Cc1cccc(NC(=O)c2ccccn2)c1C	7.6	-33.3	0.3	4.9
CCOC(=O)C1=C(c2ccccc2)OC(N)=C(C#N)C1c1ccco1 (stereo unspecified)	33.1	67.8	-7.8	68.6*
COc1cc(/C=C(/C#N)C(=O)NCCc2c[nH]c3ccccc23)ccc1OCc1ccccc1F	-0.4	36.0	-12.2	36.8*
O=C(CSc1ncccn1)NCc1ccccc1Cl	12.6	-31.0	59.7*	13.4
CCOC(=O)N1CCN(C(=O)COc2cccc3c2CCN(Cc2cccc(C)c2)C3=O)CC1	x	x	68.9*	x
CCn1cc(C(=O)OCc2cccc(Br)c2)c(=O)c2ccc(C)nc21	4.1	-7.3	16.5	1.3
COc1cc(Br)c(C(C)NC(=O)c2ccccc2)cc1OC (stereo unspecified)	-21.0	18.8	-0.7	-24.9
CCOC(=O)c1c(-c2ccc(C)c(C)c2)csc1NC(=O)C1CC=CCC1C(=O)O (stereo unspecified)	-4.0	-5.3	-21.2	-11.7
CCc1ccccc1NC1c2ccccc2C(=O)N1Cc1ccco1 (stereo unspecified)	x	x	-17.5	x
CCCn1c(SCC(=O)Nc2nnc(C)s2)nnc1-c1ccoc1C	5.8	-10.6	-1.9	-0.4
CCOC(=O)C1CCN(C(=O)CNC(=O)OC(C)(C)C)CC1	19.9	-18.1	-51.1	-3.7
c1ccc(-c2nnc(SCc3nc4ccccc4[nH]3)n2Cc2ccco2)nc1	16.5	-11.6	x	1.0
CCN(CC)c1ccc(NC(=O)COC(=O)/C=C/c2nc3ccccc3s2)cc1	x	x	62.1*	x
CCn1c2ccc(/C(C)=N\O)cc2c2cc(/C(C)=N\O)ccc21	36.7	-7.2	100.0*	-0.7
Cc1cc(NC(=O)CSc2nnc(Cc3ccccc3)n2C)no1	19.3	-20.2	44.0*	17.1
CCC(=O)c1ccc(N2CCOCC2)c(F)c1	-18.1	-14.2	56.5*	4.7
O=C(Cn1cccc1C(=O)c1ccccc1)NCCCN1CCOCC1	9.8	0.0	x	0.3
COc1ccc(-c2n[nH]c(C(F)(F)F)c2-c2cc3ccccc3o2)c(O)c1	x	18.3	42.6*	-26.3
O=C(O)CCC(=O)N(Cc1cccnc1)Cc1cccc(F)c1	-1.4	-38.5	5.1	-7.4
C=CCNC(=O)c1nn2cccnc2c1Cl	u	92.3*	-39.6	u
CCOC(=O)C1C(=O)CC(C)(O)C(C(=O)OCC)C1c1ccc(OC)cc1 (stereo unspecified)	-26.5	28.4	x	18.5
CCOC(=O)/C=C/C(=O)OCC(=O)Nc1ccc(Cl)cc1Cl	x	x	-2.1	x
O=C(O)CNC(=O)c1ccccc1NC(=O)c1ccco1	x	-10.7	-19.9	-3.9
SMILES	cytoskel mod	TNFa cytotox	E-sel TNF inh	VCAM1 TNFa inh
COc1ccc(-n2nnc3c(SCc4ccccc4)ncnc32)cc1	-13.9	-14.2	x	-21.2
COc1cccc(C(C(=O)NC(C)(C)C)N(C(=O)CCC(=O)Nc2cc(C)on2)C2CC2)c1OC (stereo unspecified)	-25.4	3.8	67.5*	-3.8
CCOc1ccc(NC(=O)Cc2ccccc2)c([N+](=O)[O-])c1	x	x	13.4	x
O=C(NC(C(=O)c1ccccc1)N1CCOCC1)c1ccccc1 (stereo unspecified)	x	x	99.8*	x
CCOC(=O)C(C)Oc1cccc2c(=O)n(CC(=O)Nc3cccc(OC)c3)ccc12 (stereo unspecified)	-17.9	-14.0	66.7*	5.4
S=c1nccc(-c2cccs2)[nH]1	x	x	-21.7	x
Cc1c(Cl)cccc1N(CC(=O)NC1CCCCC1)S(C)(=O)=O	x	x	-46.4	x
O=C(Nc1cccc(-c2nc3ccccc3o2)c1)c1ccc(N2C(=O)C3C4C=CC(C4)C3C2=O)cc1 (stereo unspecified)	-28.9	-9.7	15.8	-2.9
O=C(/C=C/c1ccc2c(c1)OCO2)Nc1nc2ccccc2s1	x	x	61.6*	x
COc1ccc(Cn2nnnc2C(c2cccs2)N2CCSCC2)cc1 (stereo unspecified)	-103.0	88.2*	x	86.6*
CCCCc1cc(=O)oc2c(CN(C)C)c(O)ccc12	x	x	-8.1	x
Cc1cccc(C)c1NC(=O)CN(C)C(=O)/C=C/c1cccs1	x	x	93.2*	x
O=C(NC(CO)C(O)c1ccc([N+](=O)[O-])cc1)C(Cl)Cl (stereo unspecified)	x	x	-1.0	x
COc1ccccc1CC(=O)Nc1cccc2c1CCCC2	x	x	-0.9	x
